Test results published in article PMC7862700, “An all-to-all approach to the identification of sequence-specific readers for epigenetic DNA modifications on cytosine”.

What was measured:
Assay in all cases: DAPPL (digital affinity profiling via proximity ligation, sequencing); 10 mM Tris-HCl pH 7.5, 50 mM NaCl, 1 mM DTT, 4% glycerol, room temperature, 30 min; GST-TFs on glutathione beads, 16-mer random dsDNA library, 0.1% formaldehyde crosslink after washing; high values mean tight binding
FLI1 = target: T1, FLI1 (Homo sapiens, UniProt Q01543 1-452); settings: protein: recombinant; tags: N-terminal GST; dsDNA, one strand shown
T1 sequence: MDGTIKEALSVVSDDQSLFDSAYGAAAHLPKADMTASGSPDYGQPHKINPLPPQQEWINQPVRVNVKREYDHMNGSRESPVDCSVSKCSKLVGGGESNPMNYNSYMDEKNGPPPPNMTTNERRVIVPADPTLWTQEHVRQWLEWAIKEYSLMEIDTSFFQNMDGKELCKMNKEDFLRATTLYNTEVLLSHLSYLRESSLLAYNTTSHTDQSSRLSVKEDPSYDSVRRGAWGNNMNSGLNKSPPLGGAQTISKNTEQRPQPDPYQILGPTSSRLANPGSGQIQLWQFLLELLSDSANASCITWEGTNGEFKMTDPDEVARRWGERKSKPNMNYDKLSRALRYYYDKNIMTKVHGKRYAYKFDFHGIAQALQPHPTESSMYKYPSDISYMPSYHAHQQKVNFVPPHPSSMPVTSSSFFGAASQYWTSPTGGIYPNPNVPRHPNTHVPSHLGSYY
Outline: (§1)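 After expression in yeast as GST fusions, human transcription factors were bound to glutathione beads, DNA-barcoded and mixed with a tag-only sample. The pools were incubated with 200 nmole of a 16-mer random double-stranded DNA library in Tris/NaCl/DTT/glycerol buffer (30 min, room temperature), washed and crosslinked with 0.1% formaldehyde. Proximity ligation with BsaI/T4 ligase ran for 1 h at 37 °C, before PCR amplification and sequencing on an Illumina NextSeq500. Binding signal is a hexamer's read frequency for a factor divided by its frequency for the tag-only sample.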

ELK1 = target: T2, ELK1 (Homo sapiens, UniProt P19419 1-428); settings: protein: recombinant; tags: N-terminal GST; dsDNA, one strand shown
T2 sequence: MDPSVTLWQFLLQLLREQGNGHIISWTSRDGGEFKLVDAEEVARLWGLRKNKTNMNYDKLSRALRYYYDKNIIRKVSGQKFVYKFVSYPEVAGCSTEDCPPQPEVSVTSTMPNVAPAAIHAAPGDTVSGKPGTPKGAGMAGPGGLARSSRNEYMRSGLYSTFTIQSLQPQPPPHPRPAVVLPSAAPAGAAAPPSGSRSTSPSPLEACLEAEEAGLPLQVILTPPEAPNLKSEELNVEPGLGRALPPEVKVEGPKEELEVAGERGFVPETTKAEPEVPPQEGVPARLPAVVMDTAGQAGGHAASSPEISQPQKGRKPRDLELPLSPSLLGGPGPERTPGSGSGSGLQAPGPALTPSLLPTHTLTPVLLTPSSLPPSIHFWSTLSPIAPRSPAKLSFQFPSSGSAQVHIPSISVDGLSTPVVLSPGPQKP
Outline: as §1

GABPA = target: T3, GABPA (Homo sapiens, UniProt Q06546 1-454); settings: protein: recombinant; tags: N-terminal GST; dsDNA, one strand shown
T3 sequence: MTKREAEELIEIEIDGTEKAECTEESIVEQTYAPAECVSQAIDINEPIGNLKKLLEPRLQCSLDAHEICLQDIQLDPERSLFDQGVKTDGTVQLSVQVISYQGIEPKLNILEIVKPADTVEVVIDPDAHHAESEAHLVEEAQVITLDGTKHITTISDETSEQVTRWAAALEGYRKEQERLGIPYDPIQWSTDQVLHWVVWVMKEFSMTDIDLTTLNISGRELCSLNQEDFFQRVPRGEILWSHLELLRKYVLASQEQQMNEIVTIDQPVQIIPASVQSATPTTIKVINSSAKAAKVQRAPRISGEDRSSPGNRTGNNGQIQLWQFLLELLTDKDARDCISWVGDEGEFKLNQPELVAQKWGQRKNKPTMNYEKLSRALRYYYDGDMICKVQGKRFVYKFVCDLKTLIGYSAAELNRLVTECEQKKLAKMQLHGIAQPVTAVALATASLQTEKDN
Outline: as §1

ERG = target: T4, ERG (Homo sapiens, UniProt P11308 1-479); settings: protein: recombinant; tags: N-terminal GST; dsDNA, one strand shown
T4 sequence: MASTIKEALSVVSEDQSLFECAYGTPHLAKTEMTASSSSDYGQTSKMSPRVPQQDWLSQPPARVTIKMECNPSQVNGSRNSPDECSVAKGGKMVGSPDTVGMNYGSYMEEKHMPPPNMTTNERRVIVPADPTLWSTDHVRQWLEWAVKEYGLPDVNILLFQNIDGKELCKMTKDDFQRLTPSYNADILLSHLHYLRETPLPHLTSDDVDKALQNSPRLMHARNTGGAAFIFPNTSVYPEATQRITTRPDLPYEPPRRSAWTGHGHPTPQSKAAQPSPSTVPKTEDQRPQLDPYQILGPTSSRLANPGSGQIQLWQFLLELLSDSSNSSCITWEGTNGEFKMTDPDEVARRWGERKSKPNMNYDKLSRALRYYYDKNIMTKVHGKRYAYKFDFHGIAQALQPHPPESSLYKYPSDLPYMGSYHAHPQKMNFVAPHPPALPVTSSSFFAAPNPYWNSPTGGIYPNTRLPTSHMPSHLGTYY
Outline: as §1

ELF1 = ELF1 (Homo sapiens, UniProt P32519 1-619); settings: protein: recombinant; tags: N-terminal GST; dsDNA, one strand shown
Sequence of ELF1 (P32519 whole entry): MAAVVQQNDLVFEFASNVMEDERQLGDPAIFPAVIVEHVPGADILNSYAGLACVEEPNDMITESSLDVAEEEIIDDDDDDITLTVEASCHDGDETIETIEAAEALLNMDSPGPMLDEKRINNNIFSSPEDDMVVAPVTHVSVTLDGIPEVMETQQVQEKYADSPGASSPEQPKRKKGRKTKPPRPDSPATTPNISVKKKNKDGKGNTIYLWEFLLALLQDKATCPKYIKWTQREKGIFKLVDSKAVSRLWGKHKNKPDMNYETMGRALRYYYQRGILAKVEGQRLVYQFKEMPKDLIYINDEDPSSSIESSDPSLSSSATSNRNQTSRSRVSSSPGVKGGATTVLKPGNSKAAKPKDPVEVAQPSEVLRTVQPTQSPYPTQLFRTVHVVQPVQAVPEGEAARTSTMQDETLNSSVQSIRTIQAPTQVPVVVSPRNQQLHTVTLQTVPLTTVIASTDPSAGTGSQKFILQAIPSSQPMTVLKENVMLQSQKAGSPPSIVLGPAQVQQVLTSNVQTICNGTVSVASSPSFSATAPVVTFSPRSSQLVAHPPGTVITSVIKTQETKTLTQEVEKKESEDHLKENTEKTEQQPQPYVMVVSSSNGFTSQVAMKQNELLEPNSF
Outline: as §1

EHF = target: T5, EHF (Homo sapiens, UniProt Q9NZC4 1-300); settings: protein: recombinant; tags: N-terminal GST; dsDNA, one strand shown
T5 sequence: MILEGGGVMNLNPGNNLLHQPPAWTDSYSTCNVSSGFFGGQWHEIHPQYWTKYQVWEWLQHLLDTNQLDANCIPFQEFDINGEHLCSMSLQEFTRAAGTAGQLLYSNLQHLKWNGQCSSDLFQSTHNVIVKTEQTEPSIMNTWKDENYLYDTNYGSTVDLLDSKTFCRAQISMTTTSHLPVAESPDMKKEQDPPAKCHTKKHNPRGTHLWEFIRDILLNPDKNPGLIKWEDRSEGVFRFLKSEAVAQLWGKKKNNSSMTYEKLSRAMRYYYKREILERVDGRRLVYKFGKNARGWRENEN
Outline: as §1

SPI1 = SPI1 (Homo sapiens, UniProt P17947 1-270); settings: protein: recombinant; tags: N-terminal GST; dsDNA, one strand shown
Outline: as §1

SPIB = SPIB (Homo sapiens, UniProt Q01892 1-262); settings: protein: recombinant; tags: N-terminal GST; dsDNA, one strand shown
Sequence of SPIB (Q01892 whole entry): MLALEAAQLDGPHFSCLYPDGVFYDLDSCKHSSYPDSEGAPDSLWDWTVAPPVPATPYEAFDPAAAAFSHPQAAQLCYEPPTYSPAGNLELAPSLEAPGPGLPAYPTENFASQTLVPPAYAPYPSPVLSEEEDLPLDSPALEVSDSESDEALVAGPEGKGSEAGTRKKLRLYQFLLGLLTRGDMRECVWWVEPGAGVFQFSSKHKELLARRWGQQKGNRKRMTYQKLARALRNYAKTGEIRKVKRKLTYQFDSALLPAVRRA
Outline: as §1

ELK3 = target: T6, ELK3 (Homo sapiens, UniProt P41970 1-407); settings: protein: recombinant; tags: N-terminal GST; dsDNA, one strand shown
T6 sequence: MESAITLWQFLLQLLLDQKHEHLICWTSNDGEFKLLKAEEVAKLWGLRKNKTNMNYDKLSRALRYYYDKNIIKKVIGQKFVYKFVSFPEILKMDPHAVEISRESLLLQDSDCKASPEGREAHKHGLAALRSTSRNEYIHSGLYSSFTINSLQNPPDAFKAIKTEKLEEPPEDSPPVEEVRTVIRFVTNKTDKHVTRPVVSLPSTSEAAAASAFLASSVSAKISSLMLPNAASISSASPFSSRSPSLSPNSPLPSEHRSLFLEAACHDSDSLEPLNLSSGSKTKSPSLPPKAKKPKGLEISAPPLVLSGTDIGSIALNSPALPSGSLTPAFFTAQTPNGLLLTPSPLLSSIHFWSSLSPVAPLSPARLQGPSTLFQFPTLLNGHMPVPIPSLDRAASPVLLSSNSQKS
Outline: as §1

FEV = target: T7, FEV (Homo sapiens, UniProt Q99581 1-238); settings: protein: recombinant; tags: N-terminal GST; dsDNA, one strand shown
T7 sequence: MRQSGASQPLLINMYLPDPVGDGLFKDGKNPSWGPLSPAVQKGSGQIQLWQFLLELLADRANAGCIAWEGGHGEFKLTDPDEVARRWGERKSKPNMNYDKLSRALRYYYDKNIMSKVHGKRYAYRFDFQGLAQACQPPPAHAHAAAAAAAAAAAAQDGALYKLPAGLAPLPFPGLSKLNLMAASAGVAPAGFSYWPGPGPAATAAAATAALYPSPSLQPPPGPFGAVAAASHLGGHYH
Outline: as §1

ETV5 = ETV5 (Homo sapiens, UniProt P41161 1-510); settings: protein: recombinant; tags: N-terminal GST; dsDNA, one strand shown
Sequence of ETV5 (P41161 whole entry): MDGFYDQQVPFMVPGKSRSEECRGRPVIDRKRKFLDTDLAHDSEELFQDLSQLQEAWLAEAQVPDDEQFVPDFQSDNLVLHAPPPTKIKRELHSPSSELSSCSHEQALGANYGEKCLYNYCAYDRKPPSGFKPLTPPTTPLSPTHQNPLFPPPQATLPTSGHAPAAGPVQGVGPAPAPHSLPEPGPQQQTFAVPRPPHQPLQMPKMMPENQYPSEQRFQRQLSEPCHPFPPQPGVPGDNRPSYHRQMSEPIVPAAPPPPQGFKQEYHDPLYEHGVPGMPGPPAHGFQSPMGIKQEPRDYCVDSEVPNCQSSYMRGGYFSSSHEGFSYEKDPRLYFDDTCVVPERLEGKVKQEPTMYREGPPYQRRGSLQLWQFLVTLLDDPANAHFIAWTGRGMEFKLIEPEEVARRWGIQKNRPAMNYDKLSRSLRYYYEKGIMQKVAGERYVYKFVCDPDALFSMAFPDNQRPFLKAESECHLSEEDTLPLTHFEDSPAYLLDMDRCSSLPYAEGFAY
Outline: as §1

HSF1 = HSF1 (Homo sapiens, UniProt Q00613 1-529); settings: protein: recombinant; tags: N-terminal GST; chain copies: 3; dsDNA, one strand shown
Sequence of HSF1 (Q00613 whole entry): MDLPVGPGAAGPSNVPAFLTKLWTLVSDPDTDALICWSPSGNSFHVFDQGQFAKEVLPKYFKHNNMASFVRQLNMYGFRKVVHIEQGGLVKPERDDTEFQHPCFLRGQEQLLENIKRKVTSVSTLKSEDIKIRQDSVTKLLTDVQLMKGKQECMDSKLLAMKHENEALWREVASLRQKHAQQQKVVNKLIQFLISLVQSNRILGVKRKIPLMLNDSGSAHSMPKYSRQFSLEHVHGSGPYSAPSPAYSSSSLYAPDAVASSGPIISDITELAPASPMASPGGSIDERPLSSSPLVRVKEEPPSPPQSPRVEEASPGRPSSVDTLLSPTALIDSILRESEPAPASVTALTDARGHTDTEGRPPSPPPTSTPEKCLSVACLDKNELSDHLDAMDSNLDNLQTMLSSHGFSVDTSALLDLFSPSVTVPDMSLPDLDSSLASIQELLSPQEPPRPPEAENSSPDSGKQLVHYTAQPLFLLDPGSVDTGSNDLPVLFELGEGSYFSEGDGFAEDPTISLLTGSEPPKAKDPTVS
Outline: as §1

SPIC = target: T8, SPIC (Homo sapiens, UniProt Q8N5J4 1-248); settings: protein: recombinant; tags: N-terminal GST; dsDNA, one strand shown
T8 sequence: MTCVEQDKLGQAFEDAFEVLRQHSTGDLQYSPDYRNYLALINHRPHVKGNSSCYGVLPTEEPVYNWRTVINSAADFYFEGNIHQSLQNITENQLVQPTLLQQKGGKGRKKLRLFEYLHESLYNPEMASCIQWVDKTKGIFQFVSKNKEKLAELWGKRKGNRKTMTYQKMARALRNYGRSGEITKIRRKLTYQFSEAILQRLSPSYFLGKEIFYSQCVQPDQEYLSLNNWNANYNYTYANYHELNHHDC
Outline: as §1

ELF4 = ELF4 (Homo sapiens, UniProt Q99607 1-663); settings: protein: recombinant; tags: N-terminal GST; dsDNA, one strand shown
Sequence of ELF4 (Q99607 whole entry): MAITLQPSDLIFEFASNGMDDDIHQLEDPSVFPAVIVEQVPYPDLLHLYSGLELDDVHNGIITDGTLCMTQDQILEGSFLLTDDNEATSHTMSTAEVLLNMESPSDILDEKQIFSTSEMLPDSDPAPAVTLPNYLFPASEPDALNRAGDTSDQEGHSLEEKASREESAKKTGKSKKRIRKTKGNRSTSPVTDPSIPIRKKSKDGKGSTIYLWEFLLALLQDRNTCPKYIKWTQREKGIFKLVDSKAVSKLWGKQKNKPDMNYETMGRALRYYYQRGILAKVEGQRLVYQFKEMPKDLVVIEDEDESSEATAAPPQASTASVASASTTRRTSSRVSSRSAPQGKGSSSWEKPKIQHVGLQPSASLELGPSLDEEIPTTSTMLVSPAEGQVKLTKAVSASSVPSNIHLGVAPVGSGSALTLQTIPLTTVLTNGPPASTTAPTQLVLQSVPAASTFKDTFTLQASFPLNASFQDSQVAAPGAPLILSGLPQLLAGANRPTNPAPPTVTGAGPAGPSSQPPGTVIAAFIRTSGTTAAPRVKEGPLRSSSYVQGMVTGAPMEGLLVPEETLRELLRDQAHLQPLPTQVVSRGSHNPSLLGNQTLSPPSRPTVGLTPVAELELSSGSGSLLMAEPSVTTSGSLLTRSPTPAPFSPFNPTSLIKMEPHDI
Outline: as §1

ELK4 = target: T9, ELK4 (Homo sapiens, UniProt P28324-2 1-405); settings: protein: recombinant; tags: N-terminal GST; dsDNA, one strand shown
T9 sequence: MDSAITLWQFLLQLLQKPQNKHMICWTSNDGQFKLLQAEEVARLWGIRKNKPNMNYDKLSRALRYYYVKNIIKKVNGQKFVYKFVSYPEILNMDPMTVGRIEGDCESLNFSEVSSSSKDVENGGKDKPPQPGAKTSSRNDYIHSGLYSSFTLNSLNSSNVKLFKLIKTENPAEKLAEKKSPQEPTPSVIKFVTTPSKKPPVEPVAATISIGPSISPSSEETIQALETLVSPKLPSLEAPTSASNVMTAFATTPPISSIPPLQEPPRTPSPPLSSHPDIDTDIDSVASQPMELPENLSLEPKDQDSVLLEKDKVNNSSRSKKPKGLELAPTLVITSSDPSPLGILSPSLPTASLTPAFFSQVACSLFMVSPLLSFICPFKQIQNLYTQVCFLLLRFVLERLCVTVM
Outline: as §1

ETV2 = target: T10, ETV2 (Homo sapiens, UniProt O00321 1-342); settings: protein: recombinant; tags: N-terminal GST; dsDNA, one strand shown
T10 sequence: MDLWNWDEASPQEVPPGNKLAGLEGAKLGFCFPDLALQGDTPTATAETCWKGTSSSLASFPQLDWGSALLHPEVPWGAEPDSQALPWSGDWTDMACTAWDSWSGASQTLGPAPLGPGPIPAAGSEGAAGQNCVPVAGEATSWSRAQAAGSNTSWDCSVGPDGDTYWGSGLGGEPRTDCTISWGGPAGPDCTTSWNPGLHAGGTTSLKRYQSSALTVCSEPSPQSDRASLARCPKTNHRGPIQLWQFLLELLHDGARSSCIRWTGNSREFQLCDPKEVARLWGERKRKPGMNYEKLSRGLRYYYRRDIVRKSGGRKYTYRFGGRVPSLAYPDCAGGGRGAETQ
Outline: as §1

ELF3 = target: T11, ELF3 (Homo sapiens, UniProt P78545 1-371); settings: protein: recombinant; tags: N-terminal GST; dsDNA, one strand shown
T11 sequence: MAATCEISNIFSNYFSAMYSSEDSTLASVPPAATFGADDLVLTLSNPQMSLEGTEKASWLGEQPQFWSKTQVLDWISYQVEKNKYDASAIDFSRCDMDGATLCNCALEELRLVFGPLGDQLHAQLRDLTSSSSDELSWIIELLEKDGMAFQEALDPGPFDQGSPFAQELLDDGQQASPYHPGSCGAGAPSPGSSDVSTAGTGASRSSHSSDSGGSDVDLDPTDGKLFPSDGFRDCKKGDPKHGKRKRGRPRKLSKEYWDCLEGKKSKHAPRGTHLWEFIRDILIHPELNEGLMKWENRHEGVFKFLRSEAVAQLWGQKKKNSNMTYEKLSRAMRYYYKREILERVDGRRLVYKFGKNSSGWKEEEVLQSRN
Outline: as §1

CRX = CRX (Homo sapiens, UniProt O43186 1-299); settings: protein: recombinant; tags: N-terminal GST; dsDNA, one strand shown
Sequence of CRX (O43186 whole entry): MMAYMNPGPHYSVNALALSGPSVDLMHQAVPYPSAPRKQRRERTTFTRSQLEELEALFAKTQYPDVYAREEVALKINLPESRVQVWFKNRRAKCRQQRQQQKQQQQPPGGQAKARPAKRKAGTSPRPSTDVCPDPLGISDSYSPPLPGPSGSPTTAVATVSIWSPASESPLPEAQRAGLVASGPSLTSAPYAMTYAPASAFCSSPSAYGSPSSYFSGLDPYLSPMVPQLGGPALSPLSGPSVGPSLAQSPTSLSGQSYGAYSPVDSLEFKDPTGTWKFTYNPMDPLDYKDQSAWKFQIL
Outline: as §1

ETV1 = ETV1 (Homo sapiens, UniProt P50549 1-477); settings: protein: recombinant; tags: N-terminal GST; dsDNA, one strand shown
Sequence of ETV1 (P50549 whole entry): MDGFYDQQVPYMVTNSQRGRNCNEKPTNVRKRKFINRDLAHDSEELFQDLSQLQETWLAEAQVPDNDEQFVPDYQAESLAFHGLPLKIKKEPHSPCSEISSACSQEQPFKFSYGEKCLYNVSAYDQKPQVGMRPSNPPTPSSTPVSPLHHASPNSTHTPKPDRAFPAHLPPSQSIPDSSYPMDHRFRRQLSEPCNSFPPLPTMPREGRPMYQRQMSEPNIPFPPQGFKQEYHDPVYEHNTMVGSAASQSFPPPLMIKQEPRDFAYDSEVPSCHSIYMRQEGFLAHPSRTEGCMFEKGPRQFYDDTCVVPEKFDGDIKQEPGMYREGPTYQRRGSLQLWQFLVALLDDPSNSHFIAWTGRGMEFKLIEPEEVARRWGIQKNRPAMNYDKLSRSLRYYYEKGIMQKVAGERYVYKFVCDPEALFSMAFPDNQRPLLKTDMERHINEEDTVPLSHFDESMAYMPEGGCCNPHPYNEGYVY
Outline: as §1

With ATTTGT as the sequence, how does the binding signal (FLI1) read?
The binding signal was 1.36 fold enrichment (6-mer frequency, TF over GST control).

What about the binding signal (ELK1) of the same sequence?
The binding signal was 1.36 fold enrichment (6-mer frequency, TF over GST control).

And the binding signal (GABPA)?
The binding signal was 1.34 fold enrichment (6-mer frequency, TF over GST control).

And the binding signal (ERG)?
The binding signal was 1.28 fold enrichment (6-mer frequency, TF over GST control).

What about the binding signal (ELF1) of the same sequence?
Its binding signal is 1.31 fold enrichment (6-mer frequency, TF over GST control).

And the binding signal (EHF)?
The binding signal was 1.3 fold enrichment (6-mer frequency, TF over GST control).

And the binding signal (SPI1)?
Its binding signal is 1.26 fold enrichment (6-mer frequency, TF over GST control).

What about the binding signal (SPIB) of the same sequence?
Its binding signal is 1.27 fold enrichment (6-mer frequency, TF over GST control).

What about the binding signal (ELK3) of the same sequence?
Its binding signal is 1.24 fold enrichment (6-mer frequency, TF over GST control).

What about the binding signal (FEV) of the same sequence?
The binding signal was 1.34 fold enrichment (6-mer frequency, TF over GST control).

And the binding signal (ETV5)?
The binding signal was 1.41 fold enrichment (6-mer frequency, TF over GST control).

What about the binding signal (HSF1) of the same sequence?
The binding signal was 1.33 fold enrichment (6-mer frequency, TF over GST control).

What about the binding signal (SPIC) of the same sequence?
The binding signal was 1.35 fold enrichment (6-mer frequency, TF over GST control).

What about the binding signal (ELF4) of the same sequence?
Its binding signal is 1.32 fold enrichment (6-mer frequency, TF over GST control).

What about the binding signal (ELK4) of the same sequence?
Its binding signal is 1.45 fold enrichment (6-mer frequency, TF over GST control).

What about the binding signal (ETV2) of the same sequence?
Its binding signal is 1.44 fold enrichment (6-mer frequency, TF over GST control).

And the binding signal (ELF3)?
Its binding signal is 1.41 fold enrichment (6-mer frequency, TF over GST control).

What about the binding signal (CRX) of the same sequence?
Its binding signal is 1.58 fold enrichment (6-mer frequency, TF over GST control).

What about the binding signal (ETV1) of the same sequence?
Its binding signal is 1.23 fold enrichment (6-mer frequency, TF over GST control).
